Source: PubChem BioAssay (NCI)
This is part of a sample that, as a whole, favours compounds with a hit. Of some 83,000 tested, about 20% had one in any assay.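 Single-concentration screen, 48 h exposure, 96-well plates. Endpoint: percent growth. Below 10 = active.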 A number with no mark means an inactive call. Active and inactive are the calls of the source.

Test system: HOP-92 NSCLC
Test: NCI-60 one-dose screen, 48 h (100 = growth as untreated, 0 = no growth, -100 = all killed)
Settings: 10 µM unless noted
Method: Growth inhibition of the HOP-92 human Non-Small Cell Lung tumor cell line is measured as a screen for anti-cancer activity. Cells are grown in 96 well plates and exposed to the test compound for 48 hours. Compounds are tested at a single concentration, which is 10^-5 M for most compounds. The reported endpoint is percent growth (GI% or GIPRCNT), where numbers from 0 - 100% represent growth inhibition, and numbers from -100% - 0 represent cell death. For example, a value of 40 represents 60% growth inhibition. A value of 0 means no net growth occurred over the course of the experiment. A value of -40 indicates 40% of cells at the beginning of the experiment died by the end of the experiment. A value of -100 means all cells are dead at the end of the experiment.
NCI-60 Human Tumor Cell Lines Screen was performed using the standard one-dose NCI protocol, which is described in more detail at https://dtp.cancer.gov/discovery_development/nci-60/default.htm.
Compounds with GIPRCNT values below 10 were considered active. Activity score was based on GIPRCNT using the following formula: […]
Score is 0 for GIPRCNT values of 100 or above, 50 for GIPRCNT values of 0, and 100 for GIPRCNT values of -100.

SMILES	growth
NC(N)=NS(=O)(=O)c1ccc(N=Nc2c(N)nn(-c3ccc([N+](=O)[O-])cc3[N+](=O)[O-])c2N)cc1	88.2%
O=C(CCCCCCN1CC(=O)N2[C@@H](C3CC3)c3[nH]c4ccccc4c3C[C@H]2C1=O)NO	53.4%
CC(=O)OC[C@]12CC[C@@H](C(=O)/C=C/c3cccnc3)[C@@H]1[C@H]1CC[C@@H]3[C@@]4(C)CC[C@H](OC(C)=O)C(C)(C)[C@@H]4CC[C@@]3(C)[C@]1(C)CC2	-29.1% (active)
Cn1cc(-c2nc(N)nnc2-c2c[nH]c3ccc(Br)cc23)c2cc(F)ccc21	98.7%
Cc1[nH]c(C(=O)Nc2ccccc2OCc2cccc(C(=O)NC3CCNC3)c2)c(Cl)c1Cl (stereo not given)	70.2%
COc1ccc([C@H]2C(=O)N(c3cc(OC)c(OC)c(OC)c3)[C@@H]2c2ccc(OC)c(O)c2)cc1	6.76% (active)
C[C@H]1OCC2(CCN(c3cnc(C(=O)Nc4cc(F)cc5cccnc45)cn3)CC2)[C@H]1N	34.7%
O=C1[C@@H]2Cc3c([nH]c4ccccc34)[C@H](c3ccc(Br)cc3)N2C(=O)CN1C1CCN(Cc2c(Cl)cccc2Cl)CC1	94.1%
O=C(Nc1ccc(N2CCOCC2)cc1)Nc1ccc2c(ccn2C(=O)c2cccc(F)c2)c1	31.4%
CCc1cc2c(cc1Cl)nc1c(=O)[nH]c(=O)nc-1n2CCOCC(C)C	126%
C=C(C)[C@@H]1CC[C@]2(C(=O)N3CCN(C)CC3)CC[C@]3(C)[C@H](CC[C@@H]4[C@@]5(C)CC[C@H](OP(=O)(OCC)OCC)C(C)(C)[C@@H]5CC[C@]43C)[C@@H]12	63.8%
Cc1cc(Br)ccc1-n1cc(C#N)c(N)c1C(=O)c1ccc(Br)cc1	94.2%
COc1ccc(C(C)=C(c2ccc(OCCN3CCCCCC3)cc2)c2ccc(OCCN3CCCCCC3)cc2)cc1	-8.87% (active)
CC(Nc1c(C#N)cnc2ccc(-c3cncc(-c4n[nH]c(=O)o4)c3)cc12)c1ccccc1 (stereo not given)	-20.9% (active)
COc1cc(-c2nc(-c3ccccc3)[nH]c2-c2ccnc(NCCCNS(=O)(=O)c3cccc(F)c3)n2)ccc1F	134%
CCOP(=O)(OCC)OC[C@]12CCC(C)(C)C[C@H]1C1=CC[C@@H]3[C@@]4(C)CC[C@H](OP(=O)(OCC)OCC)C(C)(C)[C@@H]4CC[C@@]3(C)[C@]1(C)CC2	27.9%
C#Cc1nc(/C=C/CCCCCCC(=O)NO)cs1	-52.3% (active)
Cc1ccc2c(n1)C(=O)C(Cl)=C(Nc1ccc(C(F)(F)F)cc1)C2=O	71.3%
CC(C)(C)c1cc(NC(=O)Nc2ccc(-c3cn4c5c(sc4n3)CCc3c[nH]cc3-5)cc2)no1	23.5%
Cc1ccc(S(=O)(=O)NCCCNc2nc(Nc3ccc(N4CCN(C)CC4)cc3)nc3ccsc23)cc1	49.6%

SMILES	growth
COC(=O)c1cccc(NC2=CC(=O)C(C)=C(C)C2=O)c1	123%
CNC(=O)c1cc(Oc2ccc3c(c2)sc2nc(-c4ccc(N(C)C)cc4)cn23)ccn1	37.9%
Brc1cc(-c2cc(-c3ccc4c(c3)OC=CO4)[nH]n2)cs1	101%
C=C(C)[C@@H]1CC[C@]2(C(=O)O)CC[C@]3(C)[C@H](CC[C@@H]4[C@@]5(C)C/C(=C/c6ccccn6)C(=O)C(C)(C)[C@@H]5CC[C@]43C)[C@@H]12	34.7%
C/C(=C(/C)C1CC1CCNC1CCC(NC(=O)OC(C)(C)C)CC1)c1ccccc1 (stereo not given)	54.8%
CC(=O)c1cc(C(=O)N2c3ccccc3Sc3ccccc32)n2c1ccc1ccccc12	85.2%
CN1CCN(Cc2ccc(/C=N/Nc3ccnc4cc(Cl)ccc34)cc2)CC1	64.3%
O=C(Nc1ccc(N=Cc2c(O)[nH]c3ccccc23)cc1)Nc1ccc(S(=O)(=O)Nc2ncccn2)cc1	94.2%
O=S(=O)(NCCCNc1nccc(-c2[nH]c(-c3ccccc3)nc2-c2ccc(F)c(O)c2)n1)c1ccc(C(F)(F)F)cc1	71.6%
Fc1ccc2nc(-c3cnn4cccnc34)sc2c1	78.9%
O=S(=O)(NCCCNc1nccc(-c2[nH]c(-c3ccccc3)nc2-c2ccc(F)c(O)c2)n1)c1cccc(F)c1	94.6%
N#Cc1c(-c2cccs2)cc(-c2cnccn2)nc1SCC(=O)N/N=C/c1cccs1	30.1%
O=C(CCCCCCNC(=O)C(O)(O)C(F)(F)F)Nc1ccc(Cl)cc1	6.13% (active)
O=C(CCCCCCN1CC(=O)N2[C@@H](c3ccc(Cl)s3)c3[nH]c4ccccc4c3C[C@H]2C1=O)NO	34.6%
CCNC(=O)Oc1ccc(/C(=C(/C)c2ccc(OC)cc2)c2ccc(OCCN3CCCCCC3)cc2)cc1	49.5%
C=C(C)[C@@H]1CC[C@]2(COCCCNCCCN)CC[C@]3(C)[C@H](CC[C@@H]4[C@@]5(C)CC[C@H](O)C(C)(C)[C@@H]5CC[C@]43C)[C@@H]12	-76.2% (active)
O=C1C(SCc2ccccc2)=C(Cl)CN1c1ccc(Cl)cc1	104%
Cc1nc(N)sc1-c1csc(Nc2ccc(C(F)(F)F)cc2)n1	37.3%
CC(Nc1ncnc2ccc(-c3cnc(N)nc3)cc12)c1ccccc1 (stereo not given)	-0.545% (active)
CCOP(=O)(OCC)OC[C@]12CC[C@@H](C)[C@H](C)C1C1=CC[C@@H]3[C@@]4(C)CCCNC(C)(C)[C@@H]4CC[C@@]3(C)[C@]1(C)CC2 (stereo not given in full)	34.8%
